Test results from PubChem BioAssay.

target: Torsin-1A (Homo sapiens) (UniProt O14656); assay: torsin A mutant lysate binding on microarrays – cell lysate, small-molecule microarray, COS7 lysate, 635/667 nm fluorescence, primary screen (AID 1150); conditions: COS7 hTOR1A mutant lysate, 635 nm fluorescence, higher = more signal;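 further: score pools 667 nm emission and signal to noise measuring lysate protein binding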
Sequence (O14656 whole entry, looked up): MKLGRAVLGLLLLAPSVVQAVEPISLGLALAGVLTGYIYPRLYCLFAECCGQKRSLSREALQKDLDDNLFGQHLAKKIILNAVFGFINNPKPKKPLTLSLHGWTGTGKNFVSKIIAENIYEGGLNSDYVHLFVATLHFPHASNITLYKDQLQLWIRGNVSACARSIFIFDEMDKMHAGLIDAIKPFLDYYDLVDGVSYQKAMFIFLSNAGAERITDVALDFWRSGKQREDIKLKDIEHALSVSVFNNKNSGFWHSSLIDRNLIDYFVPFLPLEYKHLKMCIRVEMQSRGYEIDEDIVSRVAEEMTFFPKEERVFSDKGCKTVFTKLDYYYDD

Compound | composite z-score
COC(=O)[C@@]1(Cc2ccc(OC)cc2)[C@H]2c3cc(C(=O)N4CCCC4)n(CCc4ccc(O)c(O)c4)c3C[C@H]2CN1C(=O)c1ccccc1 | 0.641
CC(CO)N1C(=O)[C@@H]2C3C(=O)OCCC/C=C\[C@H]3OC23C=CCN(CCN2CCOCC2)C(=O)[C@@H]13 (some centres undefined) | -0.776
CC1CC/C=C\[C@H]2OC34C=CCN(Cn5nnc6ccccc65)C(=O)[C@H]3N(CCCCCO)C(=O)[C@@H]4C2C(=O)O1 (some centres undefined) | -1.12
COC(=O)C(CC#Cc1ccc2c(c1)[C@]1(C(=O)N2)[C@H](c2ccccc2OCCO)N2[C@H](c3ccccc3)[C@H](c3ccccc3)OC(=O)[C@H]2[C@@H]1C(N)=O)C(=O)OC | 0.434
COC(=O)[C@@]1(Cc2ccc(OC)cc2)[C@H]2c3cc(C(=O)N4CCCC4)n(CCSCCO)c3C[C@H]2CN1C(=O)c1ccccc1 | 1.45
C=CC[C@@]1(C(=O)N2CCCCC2)N=C(c2ccc(OCCCO)cc2)O[C@@H]1c1ccccc1CN=[N+]=[N-] | 0.711
CCOC(=O)C1=C[C@@H](C(C)C)N(S(=O)(=O)c2ccc(C)cc2)[C@H]1c1ccccc1F | 1.15
NC(=O)[C@@]1(Cc2ccccc2)N=C(c2ccc(OCCCO)cc2)O[C@H]1c1ccccc1 | 0.601
COc1cc2c(cc1O)C(c1cccs1)N(Cc1ccc([N+](=O)[O-])o1)CC2 (centres undefined) | -0.155
COCCCNC(=O)[C@@]1(Sc2ccc(C)cc2)CC(=O)N(Cc2ccccc2Cl)[C@@H]1c1ccc(CO)cc1 | 0.582
O=C1N(CCS(=O)(=O)c2ccccc2)c2ccccc2[C@@H]2OC(c3ccc(OCCCO)cc3)=N[C@]12Cc1ccccc1 | 0.208
[N-]=[N+]=Nc1ccccc1C[C@]1(C(=O)N2CCCCC2)COC(c2ccc(OCCCO)cc2)=N1 | 0.742
COc1ccc(CCNC(=O)[C@@]2(c3ccc([N+](=O)[O-])cc3)CC(=O)N(CC34CC5CC(CC(C5)C3)C4)[C@@H]2c2ccc(CO)cc2I)cc1 | 1.05
NCCCCCNC(=O)[C@H]1C[C@H]2C(=O)N3CCC[C@H]3C(=O)N2[C@H]1c1ccc(O)cc1 | 1.09
COCCCNC(=O)[C@@]1(CCS(=O)(=O)c2ccccc2)N=C(c2ccc(OCCCO)cc2)O[C@H]1c1ccccc1N=[N+]=[N-] | 1.49
COc1ccc([Si](C)(C)[C@@H]2[C@@H](CCn3cc(CCO)nn3)O[C@]3(C(=O)N(Cc4cccc(N5C(=O)c6cccc7cccc5c67)c4)c4ccccc43)[C@H]2C)cc1 | 0.141
O=C1OCCC/C=C\[C@H]2OC34C=CCN(c5ccc6ccccc6c5)C(=O)[C@H]3N(CCCCCO)C(=O)[C@@H]4C12 (some centres undefined) | -1.51
CN1C(=O)C2C=CC(C(O)c3ccccc3)N(N3CCCCC3)C2C1=O (centres undefined) | 1.14
C=C(C(=O)CC[C@H](OC(C)=O)c1ccccc1OCCO)C(C)C | -0.752
C=C(CCCC)C(=O)CC[C@@H](OC(C)=O)c1ccc(CO)o1 | 0.232
CC(C)(C)OC(=O)CC[C@]1(C(=O)NCCN2CCOCC2)COC(c2ccc(OCCCO)cc2)=N1 | 1.37
C=CCOC(=O)[C@H]1[C@@H]2C(=O)O[C@@H](c3ccccc3)[C@@H](c3ccccc3)N2[C@@H](c2ccc(OCCOC(=O)[C@H]3C[C@H]4C(=O)N[C@@H](CCCCN(C)C)C(=O)N4[C@H]3c3cccc(OCCO)c3)cc2)[C@]12C(=O)Nc1ccc(I)cc12 | 0.629
[N-]=[N+]=Nc1ccccc1C[C@]1(C(=O)NCc2ccccc2)N=C(c2ccc(OCCCO)cc2)O[C@H]1c1ccccc1N=[N+]=[N-] | 0.286
CCOC(=O)C1=CC[C@@H](c2ccccc2)N(S(=O)(=O)c2ccc(C)cc2)[C@H]1c1ccc(CC)cc1 | 0.359
COCC(=C=CC[C@H](O)c1ccccc1OCCO)CCO | 0.542
COc1ccc(C(=O)Nc2ccc(CN3C(=O)[C@]4(O[C@H](CC(=O)N5CCC[C@H]5CO)[C@@H]([Si](C)(C)c5ccc(OC)cc5)[C@@H]4C)c4ccccc43)cc2)cc1 | 0.421
C=C(C)[C@@H]1CC=C(C(O)C2C=CC3C(=O)NC(=O)C3N2Nc2ccc(Cl)cc2Cl)CC1 (some centres undefined) | 0.455
O=C1O[C@@H](c2ccccc2)[C@@H](c2ccccc2)N2[C@@H](c3ccc(OCCO)cc3)[C@]3(C(=O)Nc4ccc(C#CCCO)cc43)[C@@H](C(=O)NC[C@H](O)c3ccccc3)[C@H]12 | 0.652
O=C1[C@H]2C=C(Br)[C@H](C[C@@H]2OCCCCCCO)[C@@]12CO2 | 0.12
